This is an account of results in the supplement of paper PMC7156485.

Molecules are shown by their SMILES. ± gives the standard deviation of the averaged measurements.

Common to all, as to conditions: concentration: 10 µM; 24 h
Test [1] concerns HCC1569. The test can be described thus: cell number relative to DMSO (% of DMSO); higher = more cells (less growth inhibition / toxicity). A digest of the protocol: (§1)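 Treatment: HCC1569 and TDF cells, 800 per well in 384-well plates with RPMI and 10% FBS, were given compounds at 10 µM for 24 h at 37 °C, in triplicate. Readout: after 3.7% formaldehyde fixation, cells were stained with a rabbit anti-H1.0 antibody, an AlexaFluor 647 secondary and DAPI. Reported values are H1.0 nuclear intensity or cell number as percent of the plate control, taken as the median of replicates, with positional smoothing for HCC1569.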

Test [2] relates to TDF. Described as above. In short, it runs like this: as §1
The test system of test [3] is TDF. In words: H1.0 immunofluorescence intensity relative to DMSO (% of DMSO); higher = stronger H1.0 induction, active = 120 or more. A digest of the protocol: as §1
Test [4] relates to HCC1569. In words: H1.0 immunofluorescence intensity relative to DMSO (% of DMSO); higher = stronger H1.0 induction, active = 140 or more. In short, it runs like this:
as §1
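Wherever H1.0 immunofluorescence intensity relative to DMSO is given: TDF is a line of transformed human dermal fibroblasts of mesenchymal origin.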
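Wherever cell number relative to DMSO is given: TDF denotes transformed human dermal fibroblasts of mesenchymal origin.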

With `CC(C=CC1=C(C)CCCC1(C)C)=CC=CC(C)=CC(=O)O` [13-cis Retinoic acid], the cell number in the test on HCC1569 [1] stood at 98.1 ± 4.4; with TDF [2], 104 ± 2.9. In addition, the H1.0 immunofluorescence intensity in the test with TDF [3] is 92.9 (inactive); with HCC1569 [4], 111 (inactive).
On the same counts, the results for `CC(Oc1c(Cl)cccc1Cl)C1=NCCN1.Cl` (configuration not stated) [Lofexidine.HCl] are 98.9, 107, 100 (inactive) and 96.1 (inactive).
Turning to `CCN(CC)CCOC(=O)c1ccc(N)cc1.Cl` [Procaine hydrochloride], the cell number in the test on HCC1569 [1] came out at 105; in the test with TDF [2] it was 100. Besides, the H1.0 immunofluorescence intensity in the test with TDF [3] is 91.3 (inactive); in the test with HCC1569 [4], 97.8 (inactive).
On the same counts, the results for `CCCCCC#CCC#CCC#CCC#CCCCC(=O)O` are 104, 96.2, 98.2 (inactive) and 101 (inactive).
The like results for `Cc1nccn1CC1CCc2c(c3ccccc3n2C)C1=O` (configuration not stated) [Ondansetron] were, in that order, 103, 104, 95.4 (inactive) and 118 (inactive).
As for `Cc1cc(C(C)(C)C)c(O)c(C(C)(C)C)c1`, the cell number in the test with HCC1569 [1] came out at 99.4; in the test with TDF [2] it was 105. Further, the H1.0 immunofluorescence intensity with TDF [3] was 90.4 (inactive); in the test with HCC1569 [4] it was 99 (inactive).
The like results for `O=C(CCl)c1c[nH]c2ccccc12` [2-chloro-1-(1H-indol-3-yl)ethanone] were, in that order, 63.6, 55, 125 (active) and 150 (active).
On to `CC(=O)NCCc1c(Cc2ccccc2)[nH]c2ccccc12` [N-[2-(2-benzyl-1H-indol-3-yl)ethyl]acetamide], for which the cell number turned out to be 101 with HCC1569 [1] and 92.4 in the test with TDF [2]. Further, the H1.0 immunofluorescence intensity in the test with TDF [3] is 104 (inactive); with HCC1569 [4], 98.9 (inactive).
